Results filed as inconclusive are left out. Entries that show only a call come without a potency. Active and inactive are the calls of the source. The call rests on the fitted dose curve; in most records, active means well fitted curve in the direction sought with a large enough effect; inconclusive means small, poorly fitted or top-dose-only effect, or another doubt; inactive means no such curve, though single readings can be large; an effect the other way counts as inactive or inconclusive.

Assay [1] in a line: qHTS to identify inhibitors of the type 1 interferon - major histocompatibility complex class I in skeletal muscle: primary screen against the NCATS Mechanism Interrogation Plate v5.0 (MIPE) Libary (AID 1347411). The gist of the method:
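Immortalized human C25cl48 myoblasts with HiBit knocked into endogenous HLA-B*08:01 were stimulated with 4.0 ng/ml IFN-beta and exposed to compounds (11-point 1:3 titration, top 46 uM final) for 24 hrs at 37 C; HiBiT lytic luminescence measured.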

The target of assay [2] is Phospholipid hydroperoxide glutathione peroxidase GPX4 (Homo sapiens) (UniProt P36969). Description: Primary qHTS Assay for Inhibitors of Recombinant Selenoprotein Glutathione Peroxidase 4 (GPX4) (AID 1845192). The gist of the method:
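GR-coupled assay: recombinant GPX4 preincubated 30 min with compound at room temperature; final 200 nM GPX4, 1 mM GSH, 0.5 mM cumene hydroperoxide, 0.5 mM NADPH, 100 nM GR, 0.01% BSA, pH 7.5 Tris. NADPH fluorescence (340/450 nm) read at 0 and 15 min.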
(In general: In qHTS, concentration-response curves come from the screen itself.)
Further: nearly all actives have a fitted effect of over 65% in size.
Potency means the concentration at half of the fitted maximal effect.

Chain of Phospholipid hydroperoxide glutathione peroxidase GPX4 (Homo sapiens) (P36969 whole entry, looked up): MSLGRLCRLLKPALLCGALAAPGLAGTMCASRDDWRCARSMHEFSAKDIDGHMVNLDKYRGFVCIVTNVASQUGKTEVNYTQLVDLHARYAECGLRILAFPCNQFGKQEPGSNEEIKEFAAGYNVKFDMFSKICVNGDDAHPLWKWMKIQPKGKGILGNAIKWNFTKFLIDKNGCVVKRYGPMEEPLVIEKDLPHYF

Consider `COC(=O)[C@]12CCC(C)(C)C[C@H]1[C@H]1C(=O)C=C3[C@@]4(C)C=C(C#N)C(=O)C(C)(C)[C@@H]4CC[C@@]3(C)[C@]1(C)CC2`, for which, in assay [1], the Potency was 1170 nM (active). For the same molecule, the Potency result in assay [2] was “inactive”. Regarding `C[C@@H](C1CC[C@@]2(O)C3=CC(=O)[C@@H]4C[C@@H](O)[C@@H](O)C[C@]4(C)[C@H]3CC[C@]12C)[C@H](O)CCC(C)(C)O` (stereo partly drawn), the Potency result in assay [1] and in assay [2] was “inactive” throughout. As to `CC(N[C@H]1C[C@@H]1c1ccccc1)c1ccc2c(c1)OCCO2` (stereo partly drawn), the Potency result in assay [1] is “inactive”.

As for `COC[C@H]1OC(=O)c2coc3c2[C@@]1(C)C1=C(C3=O)[C@@H]2CC[C@H](O)[C@@]2(C)C[C@H]1OC(C)=O`, the Potency entry in assay [1] and in assay [2] was “inactive” throughout. Consider `O=C(O)CNC(=O)C1C(=O)N(C2CCCCC2)C(=O)N(C2CCCCC2)C1=O`, for which the Potency entry in assay [1] and in assay [2] was “inactive” throughout. In the case of `COC12C(COC(N)=O)C3=C(C(=O)C(C)=C(N)C3=O)N1CC1C2N1C` (stereo not drawn), the Potency result in assay [1] and in assay [2] was “inactive” in each case. Regarding `Cc1c(N)nc([C@H](CC(N)=O)NC[C@@H](N)C(N)=O)nc1C(=O)N[C@H](C(=O)N[C@@H](C)[C@H](O)[C@@H](C)C(=O)N[C@@H](C(=O)NCCc1nc(-c2nc(C(=O)NCCC[S+](C)C)cs2)cs1)[C@@H](C)O)C(O[C@H]1O[C@H](CO)[C@H](O)[C@@H](O)[C@H]1O[C@H]1O[C@H](CO)[C@@H](O)[C@H](OC(N)=O)[C@@H]1O)c1cnc[nH]1` (stereo partly drawn), the Potency entry in assay [1] and in assay [2] was “inactive” in each case.

For the molecule `C[C@@H]1CC[C@@]2(OC1)O[C@H]1C[C@H]3[C@@H]4CC=C5C[C@@H](O[C@@H]6O[C@H](CO)[C@@H](O[C@@H]7O[C@@H](C)[C@H](O)[C@@H](O)[C@H]7O)[C@H](O)[C@H]6O[C@@H]6O[C@@H](C)[C@H](O)[C@@H](O)[C@H]6O)CC[C@]5(C)[C@H]4CC[C@]3(C)[C@H]1[C@@H]2C`, the Potency entry in assay [2] is “inactive”. In the case of `CC(C)[C@]12O[C@H]1[C@@H]1O[C@@]13[C@@]1(C)CCC4=C(COC4=O)[C@@H]1C[C@@H]1O[C@@]13C2=O`, in assay [1], the Potency was 131 nM (active). In assay [2], the Potency entry is “inactive”.

In the case of `CC(C)(O)/C=C\C(=O)[C@](C)(O)[C@H]1[C@H](O)C[C@]2(C)[C@@H]3CC=C4[C@@H](C=C(O)C(=O)C4(C)C)[C@]3(C)C(=O)C[C@@]12C`, the Potency in assay [1] is 3300 nM (active). For the same molecule, the Potency result in assay [2] was “inactive”.

As for `CN1C(=O)[C@@H](NC(=O)[C@H](CCC(F)(F)F)[C@H](CCC(F)(F)F)C(N)=O)N=C(c2ccccc2)c2ccccc21`, the Potency result in assay [1] and in assay [2] was “inactive” in each case. `COC(=O)[C@@]12OC[C@]34[C@H]([C@@H](O)[C@@H]1O)[C@@]1(C)CC(=O)C(O)=C(C)[C@@H]1C[C@H]3OC(=O)[C@H](OC(=O)/C=C(\C)C(C)C)[C@@H]24`: the Potency in assay [1] is 65.8 nM (active). For the same molecule, the Potency entry in assay [2] was “inactive”. For `O=C(CBr)N1CC([N+](=O)[O-])([N+](=O)[O-])C1`, the Potency entry in assay [1] and in assay [2] was “inactive” throughout. On to `COc1cc2cc(c1Cl)N(C)C(=O)C[C@H](OC(=O)C(C)C)[C@]1(C)O[C@@H]1[C@H](C)[C@@H]1C[C@@](O)(NC(=O)O1)[C@H](OC)/C=C/C=C(\C)C2`, for which the Potency result in assay [1] and in assay [2] was “inactive” throughout. Turning to `C[C@]12COC(=O)C[C@@H]1CC[C@@H]1[C@@H]2CC[C@@]2(C)[C@H]1CC[C@]2(C)O`, the Potency result in assay [1] and in assay [2] was “inactive” each time. Regarding `C=C(C)[C@@H]1CCC(C)=C[C@H]1c1c(O)cc(CCCCC)cc1O`, the Potency in assay [1] is 33000 nM (active); in assay [2], 17800 nM (active).

Turning to `Cn1c(/C=C/CO)c(CO)c2c1C(=O)C=C(N1CC1)C2=O`, the Potency entry in assay [1] and in assay [2] was “inactive” each time. For `C=C[C@H]1CN2CCC1C[C@@H]2[C@@H](O)c1ccnc2ccccc12` (stereo partly drawn), in assay [1], the Potency result was “inactive”.

Take `C[C@@]12OC(=O)[C@]1([C@@H](O)[C@@H]1C=CCCC1)NC(=O)[C@@H]2CCCl`: in assay [1], the Potency is 29.4 nM (active). In addition, the Potency entry in assay [2] is “inactive”. Consider `C/C=C(\C)C(=O)N[C@@H](c1ccccc1)[C@@H](O)C(=O)O[C@H]1C[C@@]2(O)[C@@H](OC(=O)c3ccccc3)[C@@H]3[C@]4(OC(C)=O)CO[C@@H]4C[C@H](O)[C@@]3(C)C(=O)[C@H](OC(C)=O)C(=C1C)C2(C)C`, for which the Potency entry in assay [1] and in assay [2] was “inactive” each time.

Turning to `CO[C@H]1CCC(O[C@H]2C[C@H]([C@]3(C)CC[C@]4(C[C@H](O)[C@@H](C)[C@@H]([C@@H](C)/C=C(\C)C(=O)[C@H](C)C[C@H](C)C(=O)O)O4)O3)O[C@]3(O[C@@H]([C@H]4O[C@@](O)(CO)[C@H](C)C[C@@H]4C)C[C@@H]3C)[C@@H]2C)O[C@@H]1C` (stereo partly drawn), the Potency entry in assay [2] was “inactive”.

For the origin of these results see PubChem BioAssay (NCATS).
